hERG WT inh: inhibitors of human wildtype KCNH2 potassium channel. AID 720551. 340,000 tested, 0.37% active. U2OS, BacMam KCNH2, thallium flux FluxOr; active compounds read low. activity change, % at 1.84 µM;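 active = maximum activity change below -70%; inconclusive = maximum activity change between -70% and -50%; inactive = maximum activity change above -50%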; note: % is set by controls: 0 for no effect and ±100 for the full control effect
Target sequence (Q12809 whole entry, looked up): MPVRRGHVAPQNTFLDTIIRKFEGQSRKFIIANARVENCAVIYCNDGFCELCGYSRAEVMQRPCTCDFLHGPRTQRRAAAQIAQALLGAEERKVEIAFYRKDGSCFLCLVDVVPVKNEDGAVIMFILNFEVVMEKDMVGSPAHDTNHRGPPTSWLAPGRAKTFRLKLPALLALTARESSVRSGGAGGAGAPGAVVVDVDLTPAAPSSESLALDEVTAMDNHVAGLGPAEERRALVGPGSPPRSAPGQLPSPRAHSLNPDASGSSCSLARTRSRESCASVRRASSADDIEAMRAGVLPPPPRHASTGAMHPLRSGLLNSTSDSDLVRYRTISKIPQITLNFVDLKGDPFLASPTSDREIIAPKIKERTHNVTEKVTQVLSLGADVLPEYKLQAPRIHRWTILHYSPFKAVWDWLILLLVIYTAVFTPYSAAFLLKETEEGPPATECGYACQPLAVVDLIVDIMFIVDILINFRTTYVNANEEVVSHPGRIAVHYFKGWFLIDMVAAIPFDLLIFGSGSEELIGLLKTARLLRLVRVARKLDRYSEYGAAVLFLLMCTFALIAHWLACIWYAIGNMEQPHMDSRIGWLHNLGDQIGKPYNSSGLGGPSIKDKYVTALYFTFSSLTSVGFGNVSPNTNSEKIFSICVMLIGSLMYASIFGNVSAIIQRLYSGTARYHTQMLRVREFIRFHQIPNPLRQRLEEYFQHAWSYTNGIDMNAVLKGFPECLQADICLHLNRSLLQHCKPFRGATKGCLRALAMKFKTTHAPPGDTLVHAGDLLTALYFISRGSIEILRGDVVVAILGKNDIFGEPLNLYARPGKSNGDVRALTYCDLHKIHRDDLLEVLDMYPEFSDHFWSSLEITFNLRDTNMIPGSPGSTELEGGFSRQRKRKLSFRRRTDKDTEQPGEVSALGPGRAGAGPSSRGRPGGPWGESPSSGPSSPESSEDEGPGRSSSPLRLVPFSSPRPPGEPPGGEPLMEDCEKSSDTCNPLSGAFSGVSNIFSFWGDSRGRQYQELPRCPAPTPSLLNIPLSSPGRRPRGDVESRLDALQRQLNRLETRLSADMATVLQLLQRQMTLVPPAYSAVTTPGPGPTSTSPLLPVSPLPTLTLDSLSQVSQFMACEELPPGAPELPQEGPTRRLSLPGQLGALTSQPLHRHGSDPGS
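U2OS cells were transduced with wild-type KCNH2 virus (2.03 x 10^8 / mL) for 4 h at room temperature, then cultured overnight at 37 C. Thallium flux was read with FluxOr dye. Rate constants were normalized to DMSO controls.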
MCF10A rereplic: inducers of DNA re-replication in MCF 10A breast cells | Potency, µM (series often up to 46.1 µM), inactives show at the top dose activity, positive = re-replication, usual class: activators | MCF 10A DNA re-replication, Hoechst nuclear intensity, 48 h | 350,000 tested, 2.9% active; note: potency is the fitted concentration of half-maximal effect; % of control where 0% means no effect; nearly all actives have a fitted effect of over 50% in size
KCNH2 3.1 inh: KCNH2 3.1 (human) potassium channel inhibition; U2OS KCNH2 3.1, thallium flux FluxOr; active compounds read low; 340,000 tested, 0.95% active; activity change, % (tested at about 1.8 µM); AID 720553;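 active = maximum activity change below -70%; inconclusive = maximum activity change from -70% to -50%; inactive = maximum activity change above -50%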;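 note: thallium influx rate constant from kinetic fluorescence after stimulation buffer; % is set by controls: 0 for no effect and ±100 for the full control effect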
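Measured as rate of thallium-driven FluxOr signal in transduced U2OS cells carrying the 3.1 channel, read kinetically for 2 min upon stimulation; values are rate constants scaled to DMSO control wells.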
KB-3-1 tox: kills parental KB-3-1 adenocarcinoma cells; Potency, µM (highest dose often 46.1 µM), most hits filed as cytotoxic; 400,000 tested, 1.4% active; KB-3-1 viability, CellTiter-Glo ATP luminescence, 72 h; AID 1347075; note: potency is the fitted concentration of half-maximal effect; % is set by controls: 0 for no effect and ±100 for the full control effect; nearly all actives have a fitted effect of over 60% in size
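Cytotoxicity in the drug-sensitive parental line KB-3-1 was scored as loss of CellTiter-Glo luminescence following 72 h incubation with compound. Values come from curve fitting of normalized concentration-response data.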
SW480 rerep: induces DNA re-replication in SW480 colon adenocarcinoma cells; AID 624297; 340,000 tested, 1.8% active; Potency, µM (titrated, usually from 46.1 µM), for inactives: at the highest dose re-replication activation, usual class: activators; SW480 DNA re-replication, Hoechst DNA content imaging, 48 h; note: potency is the fitted concentration of half-maximal effect; % of control where 0% means no effect; nearly all actives have a fitted effect of over 55% in size
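Image-based read-out: total Hoechst fluorescence of nuclei (405 nm excitation, 500-530 nm emission), with hits raising the fraction of high-intensity nuclei. SW480 colon cells incubated 48 hr with compounds at 37 C.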
KB-V1 MDR tox: kills drug-selected multidrug resistant KB-V1 cells | KB-V1 MDR cells viability, CellTiter-Glo, 72 h | Potency, µM (highest dose often 46.1 µM), actives largely listed as cytotoxic | 400,000 tested, 3.4% active | AID 1347076; note: potency is the fitted concentration of half-maximal effect; % is set by controls: 0 for no effect and ±100 for the full control effect; nearly all actives have a fitted effect of over 60% in size
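Cytotoxicity via CellTiter-Glo luminescence after 72 h compound exposure at 37 degrees C. Cells: drug-selected KB-V1 line, DMEM phenol-red free plus 10% FBS. Compounds tested at multiple concentrations; normalized data fitted to concentration-effect curves.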
* = called active by the depositor; i = inactive; ? = inconclusive; / = not tested or not shown; [ ] = dose if it differs, or a comment. An excerpt weighted towards active compounds, which were near 7.6% of everything screened. Unless noted, calls come from the whole dose curve; as a rule, active = well fitted curve in the direction sought with a large enough effect; inconclusive = small, poorly fitted or top-dose-only effect, or another doubt; inactive = no such curve, though single readings can be large; an effect the other way counts as inactive or inconclusive.

SMILES | hERG WT inh | MCF10A rereplic | KCNH2 3.1 inh | KB-3-1 tox | SW480 rerep | KB-V1 MDR tox
O=C(CSc1nnc(-c2ccncc2)n1-c1ccccc1)N1CCN(c2ccc(Cl)cc2)CC1 | 1 | ? | -9 | i | -10% | 16µM*
COc1cc(C=C2CN(C)C(=O)C2=O)ccc1O | 13 | / | 4 | i | / | i
COc1ccccc1-n1c(SCC(=O)Nc2ccc3c(c2)OCO3)nc2c(c1=O)SCC2 | -6 | 17% | -10 | i | 1% | 7.3µM*
Cc1ccnc(NS(=O)(=O)c2cccc([N+](=O)[O-])c2)c1 | -10 | 19% | 20 | i | -7% | i
Cc1nc(-c2ccccc2)nc2sc(C(=O)c3ccc(F)cc3)c(N)c12 | -18 | 10µM* | -7 | i | 16µM* | i
CC(=O)c1cccc(NC(=O)CSc2nc(N3CCCCC3)nc(N3CCCCC3)n2)c1 | -23 | 5% | -22 | i | 2.2µM* | i
Cc1cc(Nc2cc(Cl)nc(Sc3ccc(NC(=O)C4CC4)cc3)n2)n[nH]1 | / | 34% | / | 1.6µM* | 21µM* | i
O=C(CSc1nc2ccccc2c(=O)n1-c1ccc(F)cc1F)NC1CC1 | -5 | / | -1 | i | / | i
O=C(NCc1ccccc1)C(c1cccs1)N(Cc1cccs1)C(=O)c1cnccn1 (centres undefined) | 9 | ? | -18 | i | 9% | 2.6µM*
CCOc1ccc(NC(=O)N(CCC(C)C)C2CCN(C(C)=O)CC2)cc1 | -1 | -11% | -22 | i | -2% | 18µM*
Cc1nn(Cc2ccc(Cl)cc2Cl)c(C)c1NC(=O)CCl | 8 | ? | -8 | 15µM* | 18% | 18µM*
Fc1ccccc1N1CCN(c2nccn3nc(-c4ccc(Br)cc4)cc23)CC1 | / | / | / | i | / | i
O=C(c1ccc(Cl)c(Cl)c1)N1CCC(=O)N(C(COCc2ccccc2)Cc2ccccc2)CC1 (centres undefined) | 11 | ? | -14 | i | ? | ?
CCCc1cc(C(=O)Nc2cnn(Cc3ccc(F)cc3)c2)no1 | -11 | 10% | 35 | i | -4% | i
CC(C)c1ccccc1NC(=O)C(Cc1c[nH]c2ccccc12)NC(=O)OC(C)(C)C (centres undefined) | / | / | / | i | / | i
COc1ccc(OC)c(NC(=O)C2(C)CCN2Cc2cccc(OC)c2F)c1 (centres undefined) | / | / | / | i | / | i
CCOC(=O)c1ccc(-n2cccc2/C=C2\NC(=O)NC2=O)cc1 | / | 7.3µM* | / | 5.8µM* | 18µM* | 7.3µM*
O=C(N/N=C/c1ccccn1)c1ccc(Cl)cc1 | -4 | ? | 5 | i | 4.1µM* | i
CCSc1ccccc1C(=O)n1nnc2ccccc21 | -2 | 16µM* | 2 | ? | ? | i
CCn1nc(C)c(CN2CCC(C(=O)Nc3cccc(-c4cccc(F)c4)c3)CC2)c1C | ? | -14% | -78* | i | -4% | i
COCCOCC(=O)Nc1ccc(S(=O)(=O)Nc2cc(C)nc(C)n2)cc1 | -108* | 3% | 12 | i | 3% | i
C(=N\NC(=Nc1ccccc1)c1ccccn1)/c1ccccn1 | 2 | ? | 6 | ? | ? | 16µM*
CCc1sc(-c2cc3cccc(OC)c3oc2=O)nc1-c1ccccc1 | / | / | / | i | / | ?
COc1ccc(C2=C(O)C(C)N(c3ccccc3)C2=N)cc1OC (centres undefined) | -14 | 4% | 1 | i | -1% | i
COc1cccc(CNC(=O)CN2C(=O)CSc3c2c(C)nn3-c2ccccc2)c1OC | / | / | / | i | / | i
SMILES | hERG WT inh | MCF10A rereplic | KCNH2 3.1 inh | KB-3-1 tox | SW480 rerep | KB-V1 MDR tox
Cc1nn(C)c(C)c1S(=O)(=O)N(CC(=O)NCCCOC(C)C)c1ccc(C(C)C)cc1 | 21 | -1% | 20 | i | 0% | 4.6µM*
COc1ccc(C)cc1NC(=O)CN1C(=O)c2cccc3cccc1c23 | -8 | 15µM* | -11 | i | ? | i
O=C(COc1ccccc1)Nc1ccccc1N1CCCCC1 | 3 | ? | -14 | i | 1% | i
CCCOc1ccc(S(=O)(=O)NCCCN2CCOCC2)c2ccccc12 | -206* | 22% | -13 | i | 5% | i
C/C(=N\NC(=O)c1c(C)nc2ccccn12)c1cccc([N+](=O)[O-])c1 | -7 | -5% | 5 | i | -15% | ?
CCOC(=O)[C@]12CCC=C1N(Cc1ccc(Cl)cc1Cl)C(=O)[C@H](CC(=O)NCc1cccc(C(F)(F)F)c1)C2 | / | / | / | ? | / | 21µM*
C[C@]12c3[nH]c4cc(-c5ccco5)ccc4c3CCN1C(=O)[C@@H](CC(=O)NCc1cccc(C(F)(F)F)c1)C[C@@H]2C(=O)N1CCCCC1 | -2 | -41% | -4 | 18µM* | ? | ?
COc1ccc(Nc2nc(N)nc(CSc3nc4ccccc4s3)n2)cc1 | / | / | / | i | / | i
Cc1sc2nc3ccc(N4CCCCC4)nn3c(=O)c2c1C | 0 | 12% | 3 | i | -3% | 9.2µM*
COc1cc(C(=O)/C=C/Nc2ccc(NC(C)=O)cc2)cc(OC)c1OC | -2 | 13µM* | 14 | i | 2% | 21µM*
CCn1c(SCC(=O)N2CCOCC2)nc2c([nH]c3ccccc32)c1=O | -2 | 3% | 20 | i | -4% | i
CN1C(=O)C2(Oc3ccccc3C3CC(c4ccccc4)=NN32)c2ccccc21 (centres undefined) | -3 | 20% | -8 | i | ? | 18µM*
COc1ccc(-c2cn(-c3ccc(Br)cc3)c3[n+]2CCS3)cc1 | 4 | 4% | -5 | 8.2µM* | -3% | i
COCCN(C(=O)CSc1nnc(-c2ccccc2C)n1C)c1c(N)n(Cc2ccccc2)c(=O)[nH]c1=O | / | -14% | 33 | i | 12% | i
C=C(C)Cn1c(-c2ccccc2)nc2ccccc21 | 17 | 14% | 0 | i | 3% | ?
Cn1c(=O)c2c(nc(NCc3cccnc3)n2Cc2cccc(C(F)(F)F)c2)n(C)c1=O | 1 | 9% | -3 | i | -2% | ?
CC(C)C[C@@H](COCc1cccc(C(F)(F)F)c1)N1CCN(C(=O)c2ccc(C(F)(F)F)cc2)CCC1=O | / | / | / | ? | / | 18µM*
